Results as given in PubChem BioAssay.
Activity calls are given as the source filed them.

Experiments:
Albumin (Bos taurus) = Albumin (Bos taurus) (UniProt P02769); assay: bovine serum albumin binders on microarray, profiling panel, artefact control for SMM control protein annotation, biochemical, small-molecule microarray, Alexa647 label, 635/667 nm fluorescence (AID 1118); settings: BSA-A647 binding, fluorescence 635 nm, higher = more signal;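 note: score merges 667 nm emission intensity and signal-to-noise per printed compound spot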
[1] = small-molecule microarray binders of probe aXIP, primary screen, biochemical, NeuroSMM set, 635/667 nm fluorescence (AID 1119); settings: higher = more signal, called active from +8 up or from −8 down;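 note: probe is the protein aXip251-270 applied at 1 µg/mL to compound-printed slides; binding of probe to printed compounds measured as 667 nm fluorescence plus signal to noise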
[2] = small-molecule binders of probe aNOTCH3, primary screen, biochemical, small-molecule microarray, 635/667 nm fluorescence (AID 1120); settings: higher = more signal;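 note: probe is a biotin-tagged antibody raised against NOTCH3 rather than NOTCH3 protein; score merges spot fluorescence near 667 nm with spot signal to noise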
[3] = small-molecule binders of probe aNOTCH2, primary screen, biochemical, small-molecule microarray, 635/667 nm fluorescence (AID 1121); settings: higher = more signal;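 note: score merges feature fluorescence read at 667 nm with its signal to noise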
[4] = biological target: Carbonic anhydrase 2 (Homo sapiens) (UniProt P00918); assay: CAII small-molecule binders, profiling panel, biochemical, small-molecule microarray, Alexa647-labelled CAII (AID 1122); settings: CAII-A647 binding fluorescence, higher = more signal
[5] = COS7 lysate on small-molecule microarray, probe aHis, 635 nm (AID 1123); settings: COS7 cell lysate, fluorescence, higher = more signal;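 note: z-score combines 667nm fluorescence intensity with signal-to-noise per printed compound spot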
[6] = compound binding in COS7 lysate, probe aLAP1, primary screen, cell lysate, small-molecule microarray (AID 1124); settings: probe aLAP1, fluorescence, higher = more signal;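 note: lysate comes from COS7 cells expressing LAP1 and is applied at 0.3 µg/mL; score merges spot fluorescence near 667 nm with signal-to-noise over triplicate slides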
Sam68 (KHDRBS1) = assay: Sam68 small-molecule binders, primary screen, biochemical, small-molecule microarray, 635 nm fluorescence (AID 1125); settings: small-molecule microarray binding, higher = more signal;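 note: score merges 667 nm channel intensity with signal to noise over triplicate slides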
[7] = system: Chordin-like protein 2 (CHRDL2); assay: CHRDL2 small-molecule binders, primary screen, biochemical, small-molecule microarray, 635 nm fluorescence (AID 1126); settings: small-molecule microarray binding, fluorescence 635 nm; higher = more signal;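 note: printed compound slides probed with Chrdl2 protein at 4 µg/mL for 1 h at 4 C; score merges 667 nm emission intensity with signal to noise over three replicate slides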
[8] = biological target: Concanavalin-A (Canavalia ensiformis) (UniProt P02866); assay: ConA small-molecule binders, primary screen, artefact control for SMM control protein annotation, biochemical, small-molecule microarray, Alexa647 label, 635 nm (AID 1127); settings: ConA-A647 binding fluorescence, higher = more signal;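 note: z combines 667 nm emission intensity with signal-to-noise across three replicate slides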
[9] = anti-His antibody binders, primary screen, artefact control for SMM control protein annotation, biochemical, small-molecule microarray, 635 nm fluorescence (AID 1128); settings: anti-His Alexa647 antibody binding, higher = more signal;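 note: score merges feature fluorescence with signal-to-noise for each printed compound spot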
[10] = system: Human papillomavirus type 1a E7 protein (residues 1-88); assay: HPV1a E7 small-molecule binders, primary screen, biochemical, small-molecule microarray, residues 1-88, 635 nm (AID 1129); settings: small-molecule microarray binding, fluorescence 635 nm; higher = more signal
[11] = biological target: Focal adhesion kinase 1 (Homo sapiens) (UniProt Q05397); assay: small-molecule microarray binders of FAK, primary screen, biochemical, 635/667 nm fluorescence, BSA, DTT (AID 1130); settings: PTK2 binding, 635 nm fluorescence, higher = more signal;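 note: composite of spot emission at 667 nm and signal to noise over triplicate slides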
[12] = system: Fibrinogen (Alexa647-labelled); assay: fibrinogen binders on compound microarrays, profiling panel, artefact control for SMM control-protein annotation, biochemical, small-molecule microarray, 635/667 nm fluorescence (AID 1131); settings: fibrinogen-A647 binding fluorescence, higher = more signal;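 note: z-score merges 667 nm fluorescence with per-spot signal-to-noise over triplicate slides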
[13] = biological target: Follistatin (Homo sapiens) (UniProt P19883); assay: follistatin binders on small-molecule microarrays, primary screen, biochemical, small-molecule microarray, 635/667 nm fluorescence (AID 1132); settings: FST binding, 635 nm fluorescence, higher = more signal
[14] = biological target: Fibroblast growth factor 2 (Homo sapiens) (UniProt P09038); assay: FGF2 binders on small-molecule microarrays, primary screen, biochemical, small-molecule microarray, 635/667 nm fluorescence (AID 1133); settings: small-molecule microarray binding, FGF2, fluorescence 635/667; higher = more signal
[15] = mitochondrial membrane potential change in A549 cells, profiling panel, cell-based, JC-1 fluorescence, basal, 24 h, 100 nL (AID 1138); settings: higher = more signal;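 note: A549 lung adenocarcinoma cells under basal conditions with no added stimulus; test concentration not given here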
Lefty1 = Lefty1 binders on small-molecule microarrays, primary screen, biochemical, small-molecule microarray, 635/667 nm fluorescence (AID 1139); settings: small-molecule microarray binding, fluorescence 635/667; higher = more signal
[16] = system: wheat germ agglutinin (Triticum aestivum), Alexa647-labelled; assay: wheat germ agglutinin binders on compound microarrays, profiling panel, artefact control for SMM control-protein annotation, biochemical, small-molecule microarray, 635/667 nm fluorescence (AID 1140); settings: WGA-A647 binding, 635 nm fluorescence, higher = more signal;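 note: score merges 667 nm feature emission with signal to noise over triplicate slides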
[17] = biological target: Luciferin 4-monooxygenase (Photinus pyralis) (UniProt P08659); assay: firefly luciferase enzyme inhibitors, primary screen, biochemical, luminescence, purified enzyme, 2006 set (AID 1141); settings: SteadyGlo luminescence, 30 min, higher = more signal, called active from +8 up or from −8 down;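 note: cell-free assay with purified firefly luciferase at 100 ng per well in PBS; test concentration not given here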
Luciferin 4-monooxygenase (Photinus pyralis), sequence (P08659 whole entry, looked up): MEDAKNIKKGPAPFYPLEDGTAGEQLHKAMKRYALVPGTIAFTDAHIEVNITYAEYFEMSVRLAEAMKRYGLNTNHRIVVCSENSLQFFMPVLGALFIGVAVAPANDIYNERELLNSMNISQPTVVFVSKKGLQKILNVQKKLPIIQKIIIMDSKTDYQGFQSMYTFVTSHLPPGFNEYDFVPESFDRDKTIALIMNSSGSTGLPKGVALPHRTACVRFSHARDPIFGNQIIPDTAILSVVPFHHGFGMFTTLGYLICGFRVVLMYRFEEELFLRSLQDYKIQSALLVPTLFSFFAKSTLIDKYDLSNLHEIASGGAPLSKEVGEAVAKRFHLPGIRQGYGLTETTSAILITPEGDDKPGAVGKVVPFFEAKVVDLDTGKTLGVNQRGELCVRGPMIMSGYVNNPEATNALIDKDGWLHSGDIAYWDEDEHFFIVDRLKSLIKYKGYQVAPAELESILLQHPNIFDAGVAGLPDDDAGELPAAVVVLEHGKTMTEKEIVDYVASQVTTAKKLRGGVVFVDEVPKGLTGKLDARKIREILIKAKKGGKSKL

Albumin (Bos taurus), sequence (P02769 whole entry, looked up): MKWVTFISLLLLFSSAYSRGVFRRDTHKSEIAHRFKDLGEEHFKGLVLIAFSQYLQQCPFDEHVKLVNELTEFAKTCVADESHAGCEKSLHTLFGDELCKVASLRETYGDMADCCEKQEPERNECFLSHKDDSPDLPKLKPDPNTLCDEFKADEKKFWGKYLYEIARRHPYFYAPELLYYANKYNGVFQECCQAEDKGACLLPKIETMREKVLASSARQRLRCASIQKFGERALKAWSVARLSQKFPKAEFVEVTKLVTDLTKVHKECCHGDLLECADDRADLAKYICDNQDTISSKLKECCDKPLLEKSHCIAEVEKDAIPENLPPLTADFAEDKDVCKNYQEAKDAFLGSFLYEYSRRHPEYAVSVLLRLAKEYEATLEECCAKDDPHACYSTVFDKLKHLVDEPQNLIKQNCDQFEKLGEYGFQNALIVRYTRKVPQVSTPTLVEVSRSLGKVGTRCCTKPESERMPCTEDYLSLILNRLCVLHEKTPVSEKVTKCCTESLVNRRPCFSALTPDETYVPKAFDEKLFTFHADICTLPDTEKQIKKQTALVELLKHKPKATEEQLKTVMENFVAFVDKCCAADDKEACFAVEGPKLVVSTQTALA
Fibroblast growth factor 2 (Homo sapiens), sequence (P09038 whole entry, looked up): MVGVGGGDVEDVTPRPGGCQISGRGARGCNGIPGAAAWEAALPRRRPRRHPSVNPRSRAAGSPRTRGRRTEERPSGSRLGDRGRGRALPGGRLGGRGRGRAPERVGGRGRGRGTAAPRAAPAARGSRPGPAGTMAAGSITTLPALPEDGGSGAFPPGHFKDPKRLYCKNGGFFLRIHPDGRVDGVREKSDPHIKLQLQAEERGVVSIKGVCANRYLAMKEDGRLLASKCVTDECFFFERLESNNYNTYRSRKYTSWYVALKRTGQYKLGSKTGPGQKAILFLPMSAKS
Focal adhesion kinase 1 (Homo sapiens), sequence (Q05397 whole entry, looked up): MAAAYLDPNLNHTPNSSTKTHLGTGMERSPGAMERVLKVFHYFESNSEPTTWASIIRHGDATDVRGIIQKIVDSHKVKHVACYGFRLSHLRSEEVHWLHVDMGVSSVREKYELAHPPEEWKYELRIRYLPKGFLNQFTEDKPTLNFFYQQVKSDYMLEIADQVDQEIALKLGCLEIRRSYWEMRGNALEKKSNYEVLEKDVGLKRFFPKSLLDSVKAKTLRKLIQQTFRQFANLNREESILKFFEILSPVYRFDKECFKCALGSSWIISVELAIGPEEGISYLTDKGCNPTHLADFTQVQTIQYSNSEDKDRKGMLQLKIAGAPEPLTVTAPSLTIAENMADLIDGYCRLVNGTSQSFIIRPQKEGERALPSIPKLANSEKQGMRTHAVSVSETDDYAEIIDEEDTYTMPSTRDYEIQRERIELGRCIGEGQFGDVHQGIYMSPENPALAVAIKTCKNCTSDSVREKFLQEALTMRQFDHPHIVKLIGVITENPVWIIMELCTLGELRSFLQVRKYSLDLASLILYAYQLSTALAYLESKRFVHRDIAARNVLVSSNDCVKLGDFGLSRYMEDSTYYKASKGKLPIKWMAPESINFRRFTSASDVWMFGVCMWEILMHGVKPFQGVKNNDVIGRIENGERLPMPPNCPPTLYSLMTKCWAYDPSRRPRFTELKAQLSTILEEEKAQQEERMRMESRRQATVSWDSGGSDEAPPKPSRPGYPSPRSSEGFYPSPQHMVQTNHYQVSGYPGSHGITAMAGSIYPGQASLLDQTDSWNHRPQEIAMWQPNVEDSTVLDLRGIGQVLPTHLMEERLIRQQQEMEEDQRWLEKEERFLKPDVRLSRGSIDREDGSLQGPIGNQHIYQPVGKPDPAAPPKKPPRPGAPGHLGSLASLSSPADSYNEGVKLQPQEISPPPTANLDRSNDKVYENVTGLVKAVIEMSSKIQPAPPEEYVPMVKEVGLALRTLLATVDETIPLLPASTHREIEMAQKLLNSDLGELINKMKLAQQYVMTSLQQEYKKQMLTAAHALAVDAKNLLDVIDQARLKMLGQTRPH
Follistatin (Homo sapiens), sequence (P19883 whole entry, looked up): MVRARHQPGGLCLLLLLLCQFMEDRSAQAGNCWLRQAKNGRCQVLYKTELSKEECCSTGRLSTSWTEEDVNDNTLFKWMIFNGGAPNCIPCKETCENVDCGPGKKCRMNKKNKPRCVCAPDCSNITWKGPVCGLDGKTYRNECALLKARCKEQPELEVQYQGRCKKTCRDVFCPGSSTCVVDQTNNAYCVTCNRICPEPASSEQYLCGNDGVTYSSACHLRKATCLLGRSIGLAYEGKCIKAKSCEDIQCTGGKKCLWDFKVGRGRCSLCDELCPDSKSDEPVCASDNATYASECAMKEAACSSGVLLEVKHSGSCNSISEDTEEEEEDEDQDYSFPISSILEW
Concanavalin-A (Canavalia ensiformis), sequence (P02866 whole entry, looked up): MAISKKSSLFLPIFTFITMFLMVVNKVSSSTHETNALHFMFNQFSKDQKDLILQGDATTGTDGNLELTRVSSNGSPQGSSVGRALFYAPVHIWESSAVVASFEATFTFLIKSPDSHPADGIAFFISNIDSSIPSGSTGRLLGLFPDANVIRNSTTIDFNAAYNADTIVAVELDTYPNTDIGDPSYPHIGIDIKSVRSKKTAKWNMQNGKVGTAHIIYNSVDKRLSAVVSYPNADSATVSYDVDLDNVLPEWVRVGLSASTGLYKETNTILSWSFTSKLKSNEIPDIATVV

SMILES	composite z-score (Albumin (Bos taurus))	composite Z-score [1]	composite z-score [2]	composite z-score [3]	composite z-score [4]	composite z-score [5]	composite z-score [6]	composite z-score (Sam68 (KHDRBS1))	composite z-score [7]	composite z-score [8]	composite z-score [9]	composite z-score [10]	composite z-score [11]	composite z-score [12]	composite z-score [13]	composite z-score [14]	z-score [15]	composite z-score (Lefty1)	composite z-score [16]	z-score [17]
CC(CCN1CCCCc2nc(C)c(C)cc21)=NOC[C@@H](O)COCc1ccco1	-0.732	1.28 (inactive)	0.149	-0.137	-0.297	-0.964	-0.125	0.428	1.63	-1.26	0.111	-0.91	0.0817	-0.426	1.42	1.98	0.143	1.68	-0.466	0.357 (inactive)
C=CC[C@@H]1C=C[C@H](ON=C2[C@H]3CCn4c(=O)n(-c5ccccc5)c(=O)n4[C@H]3[C@H](O)[C@@H]3O[C@H]23)[C@@H](CO)O1	0.127	-0.227 (inactive)	-0.172	-0.101	0.256	-0.143	-0.208	-0.862	0.564	0.535	3.31	-0.542	-0.118	0.626	0.489	0.095	-0.544	0.96	-0.0168	0.845 (inactive)
CC(C)CON=C1[C@H]2CCn3c(=O)n(Cc4cc5c(cc4Cl)OCO5)c(=O)n3[C@H]2[C@H](O)[C@@H]2O[C@H]12	-0.0261	0.242 (inactive)	-0.0328	-0.0718	0.0904	-0.182	-0.177	0.344	0.529	0.702	0.158	0.489	0.217	0.172	0.768	0.42	-0.937	0.452	-0.121	0.748 (inactive)
Cc1ccc(S(=O)(=O)N[C@@H]2COC(=O)[C@@H](C)COC(=O)CC=C[C@H]2C)cc1	-0.0824	-0.145 (inactive)	0.135	-0.162	-0.006	-0.0704	-0.0424	-0.181	0.379	0.457	0.204	0.389	-0.033	0.466	0.516	0.636	0.493	0.383	-0.0537	-0.836 (inactive)
COC(=O)[C@H]1[C@@H](O)[C@@]2(O)c3ccccc3O[C@@]2(c2ccccc2)[C@@H]1c1ccccc1	-0.642	1.97 (inactive)	-0.1	-0.133	0.18	0.19	-0.221	-0.926	0.14	-0.246	0.434	0.0845	-0.257	-0.842	0.101	0.352	0.266	0.285	1.01	0.487 (inactive)
CCOC(=O)NN=C1C[C@@H](O)[C@@H](O)[C@@H]2[C@@H]3C(=O)N(c4ccc(F)cc4F)C(=O)[C@@H]3CC[C@@H]12	0.66	0.16 (inactive)	-0.144	-0.156	-0.103	0.218	0.196	0.591	0.312	0.307	0.508	0.574	0.252	0.331	0.519	0.187	-0.389	0.775	0.455	1.04 (inactive)
CCOC(=O)[C@H](CC(C)C)NC(=O)CCC1CC(OC(=O)NCc2ccc3c(c2)OCO3)CC2(CCCC(COC(=O)NCc3cccc(C(F)(F)F)c3)O2)O1 (stereo not given in full)	-0.232	-0.104 (inactive)	-0.136	-0.169	0.284	0.292	-0.37	0.119	0.192	0.0441	0.339	0.218	0.201	-0.092	0.337	0.363	-0.326	0.389	0.144	0.679 (inactive)
COC(=O)[C@@H]1CC[C@H](C)[C@@H](c2ccc(C)cc2)N1C(=O)c1ccc(C=NO[C@@H]2O[C@H](COC(C)=O)[C@@H](OC(C)=O)[C@H](OC(C)=O)[C@H]2OC(C)=O)cc1	0.322	0.265 (inactive)	-0.217	-0.0596	-0.0477	0.234	0.116	1.05	0.452	1.01	2.08	0.68	-0.169	0.926	0.551	0.336	0.0992	1.06	0.347	0.945 (inactive)
Cc1cc2c(c(=O)o1)[C@@H](O)[C@H]1O[C@H]1C2=O	-0.293	-0.0055 (inactive)	-0.0744	-0.132	-0.131	-0.243	-0.108	0.568	0.705	0.358	0.432	0.281	0.123	-0.116	0.629	0.374	-1.32	1.32	0.201	0.476 (inactive)
C[C@@H](c1ccccc1)N1C(=O)[C@H]2[C@H]3[C@H](O)[C@H](O)CC(=O)[C@H]3CC[C@H]2C1=O	0.587	-0.0023 (inactive)	-0.367	-0.226	-0.125	0.241	0.567	0.626	0.747	0.336	0.335	0.654	0.336	0.747	0.213	0.284	0.911	0.134	0.0458	-1.36 (inactive)
CC(C)=CCCC(C)=CCON=C1C[C@@H](O)[C@@H](O)[C@@H]2[C@@H]3C(=O)N(C(C)(C)C)C(=O)[C@@H]3CC[C@H]12	0.161	1.26 (inactive)	0.149	-0.0846	0.0334	0.043	0.373	0.293	0.346	0.198	-0.119	0.635	-0.0868	0.199	0.329	0.248	-0.0133	0.536	-0.849	0.0533 (inactive)
